{"source": "the supplement of paper PMC8728848", "test_in_all_cases": "glycan array binding signal (z-score within array); higher = stronger binding", "conditions_in_all_cases": "glycan notation: IUPAC condensed, linker removed", "key": {"[1]": {"target": "GlcNAc(b1-3)Gal(b1-4)GlcNAc(b1-2)Man(a1-3)[GlcNAc(b1-3)Gal(b1-4)GlcNAc(b1-2)Man(a1-6)]Man(b1-4)GlcNAc(b1-4)GlcNAc", "how_it_was_run": "(§1)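 Negative Z-scores can be read as non-binding. The Z-score is calculated within each array and then averaged across arrays of one protein sequence at different concentrations or buffers and across linkers. Arrays, 3228 in all, were curated from the Consortium for Functional Glycomics database and kept only where the protein sequence was available.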"}, "[2]": {"target": "GlcNAc(b1-3)Gal(b1-4)GlcNAc(b1-3)Gal(b1-4)GlcNAc(b1-2)[GlcNAc(b1-3)Gal(b1-4)GlcNAc(b1-3)Gal(b1-4)GlcNAc(b1-6)]Man(a1-6)[GlcNAc(b1-3)Gal(b1-4)GlcNAc(b1-3)Gal(b1-4)GlcNAc(b1-2)Man(a1-3)]Man(b1-4)GlcNAc(b1-4)[Fuc(a1-6)]GlcNAc", "how_it_was_run": "as §1"}, "[3]": {"target": "GlcNAc(b1-3)Gal(b1-4)GlcNAc(b1-3)[GlcNAc(b1-3)Gal(b1-4)GlcNAc(b1-3)]GalNAc", "how_it_was_run": "as §1"}, "[4]": {"target": "GlcNAc(b1-3)[GlcNAc(b1-6)]GalNAc", "how_it_was_run": "as §1"}, "[5]": {"target": "GlcNAc(b1-6)Gal(b1-4)GlcNAc", "how_it_was_run": "as §1"}, "Kdn(a2-3)Gal(b1-3)GalNAc": {"target": "Kdn(a2-3)Gal(b1-3)GalNAc", "how_it_was_run": "as §1"}, "Kdn(a2-3)Gal(b1-4)GlcNAc": {"target": "Kdn(a2-3)Gal(b1-4)GlcNAc", "how_it_was_run": "as §1"}, "[6]": {"target": "Man(a1-2)Man(a1-3)[Man(a1-6)]Man(a1-6)[Man(a1-2)Man(a1-3)]Man(b1-4)GlcNAc(b1-4)GlcNAc", "how_it_was_run": "as §1"}, "Neu5Ac(a2-3)Gal": {"target": "Neu5Ac(a2-3)Gal", "how_it_was_run": "as §1"}, "[7]": {"target": "Neu5Ac(a2-3)Gal(b1-3)GlcNAc(b1-2)Man(a1-3)[Neu5Ac(a2-3)Gal(b1-3)GlcNAc(b1-2)Man(a1-6)]Man(b1-4)GlcNAc(b1-4)GlcNAc", "how_it_was_run": "as §1"}, "[8]": {"target": "Neu5Ac(a2-3)Gal(b1-3)GlcNAc(b1-3)Gal(b1-3)GlcNAc", "how_it_was_run": "as §1"}, "[9]": {"target": "Neu5Ac(a2-3)Gal(b1-3)[Fuc(a1-4)]GlcNAc", "how_it_was_run": "as §1"}, "[10]": {"target": "Neu5Ac(a2-3)Gal(b1-4)GlcNAc(b1-2)Man", "how_it_was_run": "as §1"}, "[11]": {"target": "Neu5Ac(a2-3)Gal(b1-4)GlcNAc(b1-2)[Neu5Ac(a2-3)Gal(b1-4)GlcNAc(b1-4)]Man(a1-3)[GlcNAc(b1-4)][Neu5Ac(a2-3)Gal(b1-4)GlcNAc(b1-2)[Neu5Ac(a2-3)Gal(b1-4)GlcNAc(b1-6)]Man(a1-6)]Man(b1-4)GlcNAc(b1-4)GlcNAc", "how_it_was_run": "as §1"}, "[12]": {"target": "Neu5Ac(a2-3)Gal(b1-4)GlcNAc(b1-3)Gal(b1-3)GlcNAc", "how_it_was_run": "as §1"}, "[13]": {"target": "Neu5Ac(a2-3)Gal(b1-4)GlcNAc(b1-3)Gal(b1-4)GlcNAc", "how_it_was_run": "as §1"}, "[14]": {"target": "Neu5Ac(a2-3)Gal(b1-4)GlcNAc(b1-3)Gal(b1-4)[Fuc(a1-3)]GlcNAc", "how_it_was_run": "as §1"}, "[15]": {"target": "Neu5Ac(a2-3)Gal(b1-4)GlcNAc6S", "how_it_was_run": "as §1"}, "[16]": {"target": "Neu5Ac(a2-3)Gal(b1-4)[Fuc(a1-3)]GlcNAc", "how_it_was_run": "as §1"}, "[17]": {"target": "Neu5Ac(a2-3)GalNAc(b1-4)GlcNAc", "how_it_was_run": "as §1"}, "[18]": {"target": "Neu5Ac(a2-6)Gal(b1-4)GlcNAc", "how_it_was_run": "as §1"}, "[19]": {"target": "Neu5Ac(a2-6)Gal(b1-4)GlcNAc(b1-2)Man(a1-3)[Neu5Ac(a2-3)Gal(b1-4)GlcNAc(b1-2)Man(a1-6)]Man(b1-4)GlcNAc(b1-4)GlcNAc", "how_it_was_run": "as §1"}, "[20]": {"target": "Neu5Ac(a2-6)Gal(b1-4)GlcNAc(b1-3)Gal(b1-3)GlcNAc", "how_it_was_run": "as §1"}, "[21]": {"target": "Neu5Ac(a2-6)Gal(b1-4)GlcNAc(b1-3)Gal(b1-4)GlcNAc(b1-3)Gal(b1-4)GlcNAc(b1-2)Man(a1-3)[Neu5Ac(a2-6)Gal(b1-4)GlcNAc(b1-3)Gal(b1-4)GlcNAc(b1-3)Gal(b1-4)GlcNAc(b1-2)Man(a1-6)]GalNAc", "how_it_was_run": "as §1"}, "[22]": {"target": "Neu5Ac(a2-6)GlcNAc(b1-4)GlcNAc(b1-4)GlcNAc", "how_it_was_run": "as §1"}, "Neu5Ac(a2-8)Neu5Ac": {"target": "Neu5Ac(a2-8)Neu5Ac", "how_it_was_run": "as §1"}, "[23]": {"target": "Neu5Ac(a2-8)Neu5Ac(a2-8)Neu5Ac", "how_it_was_run": "as §1"}}, "note": "This is one part of a sample in which the strongest signals are shown more often than they occur."}
{"binder": "SAOUHSC 00176 (Staphylococcus aureus) (protein) MSKILKCITLAVVMLLIVTACGPNRSKEDIDKALNKDNSKDKPNQLTMWVDGDKQMAFYKKITDQYTKKTGIKVKLVNIGQNDQLENISLDAPAGKGPDIFFLAHDNTGSAYLQGLAAEIKLSKDELKGFNKQALKAMNYDNKQLALPAIVETTALFYNKKLVKNAPQTLEEVEANAAKLTDSKKKQYGMLFDAKNFYFNYPFLFGNDDYIFKKNGSEYDIHQLGLNSKHVVKNAERLQKWYDKGYLPKAATHDVMIGLFKEGKVGQFVTGPWNINEYQETFGKDLGVTTLPTDGGKPMKPFLGVRGWYLSEYSKHKYWAKDLMLYITSKDTLQKYTDEMSEITGRVDVKSSNPNLKVFEKQARHAEPMPNIPEMRQVWEPMGNASIFISNGKNPKQALDEATNDITQNIKILHPSQNDKKGD", "values": [{"measurement": "glycan array binding signal (z-score)", "setting": "[1]", "result": -0.101}, {"measurement": "glycan array binding signal (z-score)", "setting": "[2]", "result": -0.059}, {"measurement": "glycan array binding signal (z-score)", "setting": "[3]", "result": -0.02}, {"measurement": "glycan array binding signal (z-score)", "setting": "[4]", "result": -0.149}, {"measurement": "glycan array binding signal (z-score)", "setting": "[5]", "result": -0.124}, {"measurement": "glycan array binding signal (z-score)", "setting": "Kdn(a2-3)Gal(b1-3)GalNAc", "result": -0.129}, {"measurement": "glycan array binding signal (z-score)", "setting": "Kdn(a2-3)Gal(b1-4)GlcNAc", "result": -0.143}, {"measurement": "glycan array binding signal (z-score)", "setting": "[6]", "result": -0.172}, {"measurement": "glycan array binding signal (z-score)", "setting": "Neu5Ac(a2-3)Gal", "result": -0.179}, {"measurement": "glycan array binding signal (z-score)", "setting": "[7]", "result": 1.08}, {"measurement": "glycan array binding signal (z-score)", "setting": "[8]", "result": -0.055}, {"measurement": "glycan array binding signal (z-score)", "setting": "[9]", "result": -0.157}, {"measurement": "glycan array binding signal (z-score)", "setting": "[10]", "result": 0.473}, {"measurement": "glycan array binding signal (z-score)", "setting": "[11]", "result": -0.073}, {"measurement": "glycan array binding signal (z-score)", "setting": "[12]", "result": -0.09}, {"measurement": "glycan array binding signal (z-score)", "setting": "[13]", "result": 0.002}, {"measurement": "glycan array binding signal (z-score)", "setting": "[14]", "result": -0.015}, {"measurement": "glycan array binding signal (z-score)", "setting": "[15]", "result": -0.027}, {"measurement": "glycan array binding signal (z-score)", "setting": "[16]", "result": -0.132}, {"measurement": "glycan array binding signal (z-score)", "setting": "[17]", "result": -0.141}, {"measurement": "glycan array binding signal (z-score)", "setting": "[18]", "result": -0.148}, {"measurement": "glycan array binding signal (z-score)", "setting": "[19]", "result": -0.114}, {"measurement": "glycan array binding signal (z-score)", "setting": "[20]", "result": -0.079}, {"measurement": "glycan array binding signal (z-score)", "setting": "[21]", "result": 0.358}, {"measurement": "glycan array binding signal (z-score)", "setting": "[22]", "result": 2.56}, {"measurement": "glycan array binding signal (z-score)", "setting": "Neu5Ac(a2-8)Neu5Ac", "result": -0.022}, {"measurement": "glycan array binding signal (z-score)", "setting": "[23]", "result": -0.055}]}
